TRb-SRC2 inh – inhibitors of human thyroid hormone receptor beta-SRC2 interaction; Potency, µM (highest dose often 106 µM), inactives show top-dose activity change, negative = inhibition, actives largely listed as inhibitors; AID 1469; actives 0.065% (n = 280,000); TRbeta-SRC2 peptide binding, fluorescence polarization; receptor liganded with 1 µM T3;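 further: plate controls were bound peptide for no effect and peptide without receptor for full effect; nearly all actives have a fitted effect of over 50% in size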
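Fluorescence polarization of 20 nM Texas Red SRC2 peptide with 0.6 uM human TRb ligand-binding domain, in Tris buffer with 1uM T3 and 5% DMSO. Incubated 5 hr ambient; normalized to unbound and bound controls.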
Tau fluor counter – counter-screen for tau fibril formation inhibitors; tau K18 P301L Alexa594 fluorescence, heparin fibrillization; Potency, µM (highest dose often 57.7 µM), for the others: at the top dose activity change, negative = decrease; actives 0.93% (n = 280,000); AID 1463; further: nearly all actives have a fitted effect of over 55% in size
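Human tau K18 P301L (15 uM unlabeled, 0.24 uM Alexa 594-labeled) in 100 mM sodium acetate pH 7 with 20 uM heparin, 6 hr at 37 C. ThT 30 uM added, 1 hr ambient; Alexa 594 FP and total fluorescence read at 555/632 nm.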
Tau ThT inhib – blocks human tau fibril formation measured by thioflavin T; AID 1460; Potency, µM (top dose mostly 57.4 µM), for inactives: at the top dose activity, negative = inhibition, usual class: inhibitors; P10636; actives 2.1% (n = 270,000); recombinant tau K18 P301L, heparin-induced fibrillization, ThT fluorescence; further: nearly all actives have a fitted effect of over 55% in size
Target sequence (P10636 561-689 P618L limits assumed): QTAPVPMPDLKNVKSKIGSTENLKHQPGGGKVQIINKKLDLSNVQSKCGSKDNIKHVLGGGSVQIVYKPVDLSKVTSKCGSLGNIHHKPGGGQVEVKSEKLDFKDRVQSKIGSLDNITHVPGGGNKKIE
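Using a mix of unlabeled (15 uM) and Alexa 594-labeled (0.24 uM) tau K18 P301L, heparin-triggered fibrillization over 6 hr at 37 C was scored by ThT fluorescence.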
Tau FP inhib – blocks human tau fibril formation measured by polarization; K18 P301L tau heparin fibrillization, Alexa594 FP, 6 h; Potency, µM (top dose mostly 57.7 µM), without a hit: top-dose activity, negative = inhibition, hits mostly inhibitors; actives 0.39% (n = 280,000); AID 1468; further: nearly all actives have a fitted effect of over 55% in size
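Read-out: fluorescence polarization of Alexa 594-labeled tau (0.24 uM), 555 nm excitation, 632 nm emission. Mixtures held 15 uM unlabeled K18 P301L, compound and 20 uM heparin, pH 7 acetate buffer, incubated 6 hr at 37 C.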
TR SRC2 fluor cs – counter-screen for TRb-SRC2 inhibitors: fluorescence interference; TRb/SRC2 Texas Red total fluorescence interference; Potency, µM (titrated, usually from 106 µM), without a hit: top-dose fluorescence change, negative = quenching; actives 0.29% (n = 280,000); AID 1479; active means well fitted curve in either direction with a large enough effect; inconclusive means small, poorly fitted or top-dose-only effect
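Human TRb ligand-binding domain at 0.6 uM with 20 nM Texas Red SRC2 peptide in Tris buffer containing 1 uM T3 and 5% DMSO, incubated with compound 5 h at ambient temperature. Total fluorescence (555/632 nm) calculated as parallel + 2 × perpendicular.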
RGS12 GoLoco inh – blocks human Gai1 binding to RGS12 GoLoco peptide, red readout; Gai1:RGS12 GoLoco peptide FP, rhodamine, 10 min; Potency, µM (doses to about 61.6 µM), without a hit: top-dose activity, negative = inhibition, actives largely listed as inhibitors; P63096; actives 0.44% (n = 230,000); active means well fitted inhibition curve with a large enough effect, not every such curve was filed as active; inactive means no such curve, though single readings can be large or run the other way; further: nearly all actives have a fitted effect of over 30% in size
Target sequence (P63096 whole entry, looked up): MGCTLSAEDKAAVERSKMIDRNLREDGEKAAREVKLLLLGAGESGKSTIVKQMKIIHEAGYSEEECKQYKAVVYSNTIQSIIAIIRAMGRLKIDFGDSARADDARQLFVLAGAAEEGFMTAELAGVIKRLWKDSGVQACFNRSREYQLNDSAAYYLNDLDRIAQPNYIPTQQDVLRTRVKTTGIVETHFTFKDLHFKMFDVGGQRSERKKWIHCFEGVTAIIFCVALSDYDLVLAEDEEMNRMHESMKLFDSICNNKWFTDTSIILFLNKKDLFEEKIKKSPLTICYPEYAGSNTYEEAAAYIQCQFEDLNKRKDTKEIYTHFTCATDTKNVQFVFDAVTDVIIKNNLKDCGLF
* = called active by the depositor; i = inactive; ? = inconclusive; · = not tested or not shown; [ ] = dose if it differs, or a comment. Shown are actives, neighbours in structure and some others; about 3.2% of the full set was active somewhere. Unless noted, the call rests on the fitted dose curve; in most records, active means well fitted curve in the direction sought with a large enough effect; inconclusive means small, poorly fitted or top-dose-only effect, or another doubt; inactive means no such curve, though single readings can be large; an effect the other way counts as inactive or inconclusive. Unless noted, on the % scale 0 is the no-effect control and ±100 the full control effect; potency means the concentration at half of the fitted maximal effect.

SMILES	TRb-SRC2 inh	Tau fluor counter	Tau ThT inhib	Tau FP inhib	TR SRC2 fluor cs	RGS12 GoLoco inh
CN(C(Cc1ccc(OS(=O)(=O)c2cccc3cnccc23)cc1)C(=O)N1CCN(c2ccccc2)CC1)S(=O)(=O)c1cccc2cnccc12 (stereo not drawn)	1%	-12%	1%	10%	0%	3%
Cc1[nH]c2ccccc2c(=O)c1C(=O)/C=C/c1ccccc1	-3%	-3%	·	-10%	0%	11%
CCOc1c(Cl)cc(CNc2ccc(N3CCCC3)cc2)cc1OC	?	?	3.2µM*	7.9µM*	11%	-29%
O=C(Nc1ccccc1Br)C(Cc1ccccc1)NS(=O)(=O)c1cccc2nsnc12 (stereo not drawn)	-5%	?	-16%	-18%	-2%	·
S=C(NCCC(c1ccccc1)c1ccccc1)Nc1ccc(Cl)cc1	2%	8.9µM*[quencher]	15%	14µM*	-2%	9%
Cc1ccc(-c2cc(-c3ccco3)c3c(N)c(C(=O)NN)oc3n2)cc1	-9%	?	10µM*	-2%	-10%	29%
CN1C(=CC=C2C=C(I)C(=O)C(I)=C2)C(C)(C)c2ccccc21	?	0.71µM*[fluorescent]	2.2µM*	?	?	i
O=C1/C(=C/c2ccncc2)SC(=S)N1Nc1ccccc1	5%	?	18µM*	?	2%	277%
COc1ccccc1CN1CCCC2(CCN(C(=O)c3ccco3)CC2)C1	·	·	·	·	·	16%
Cn1c(=O)oc2cc(S(=O)(=O)N3CCC(C(=O)N4CCN(c5ccccc5F)CC4)CC3)ccc21	-5%	-10%	-4%	7%	-2%	·
COc1ccc(/C=C2/SC(c3ccc(C)cc3)=NC2=O)cc1OC	-5%	?	14µM*	?	-3%	86%
Cc1ccc([N+](=O)[O-])cc1-c1[nH]c(-c2ccc(O)c(O)c2)nc1-c1ccccc1	7%	13µM*[quencher]	?	16%	-5%	5%
COc1cc(C)c(/C=C/C(C)=C/C=C/C(C)=C/C(=O)O)c(C)c1C	7%	?	25µM*	-11%	-1%	-7%
CCOc1ccc(NC(=S)N(CCc2c(C)[nH]c3ccc(C)cc23)Cc2ccco2)cc1	3%	?	?	0%	-1%	30%
CCc1ccc(CN(C(=O)c2nc(SC)ncc2Cl)C2CCS(=O)(=O)C2)cc1 (stereo not drawn)	-13%	-17%	-9%	-2%	?	·
N#C/C(=C\c1ccc(N2CCOCC2)o1)C(=O)NCC1CCCO1 (stereo not drawn)	-2%	-12%	-3%	3%	-3%	13%
Cc1ccc(C2C3CSCC=C3C(C#N)=C(N)C2(C#N)C#N)cc1 (stereo not drawn)	3%	-29%	20µM*	?	5%	32%
COC(=O)N/N=C/C1=C[N+](=O)c2ccccc2[N+]1=O	2%	2%	5%	3%	2%	-6%
COc1ccc2nc3sc(C(=O)NCc4cccs4)c(N)c3cc2c1	-2%	?	16µM*	-1%	-16%	-15%
Brc1ccc(-c2ccc(/C=N/Nc3nc(N4CCOCC4)nc(N4CCOCC4)n3)o2)cc1	4%	-12%	-12%	?	0%	-1%
c1ccc([C@@H]2CN3CCSC3=N2)cc1	-3%[53 µM]	·	·	·	-3%[53 µM]	7%[21.6 µM]
C[C@H]1CCCC=CC2C[C@H](OC(=O)CN(C)C)C[C@@H]2[C@@H](O)/C=C\C(=O)O1 (stereo partly drawn)	·	·	·	·	·	0%[14.2 µM]
Cc1cc(C)nc(NN2C(=O)/C(=C/c3ccccc3)SC2=S)n1	-2%	-14%	?	-3%	0%	24%
O=C(c1cccc(F)c1)N1CCC[C@@]2(CCN(C(c3ccccc3)c3ccccc3)C2)C1	·	·	·	·	·	46%

Source: PubChem BioAssay
